We go through 40 compounds from PubChem BioAssay.

Activity calls are given as the source filed them.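 The calls were made as follows: active = mean z-score across replicates of 1.96 or higher in either the MELAS or the Rieske mutant cell line; inactive = the rest.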

The nature of the first experiment: MELAS cybrid and Rieske KO viability enhancers – cell-based, MELAS cybrids, Rieske KO mouse fibroblasts, CellTiter-Glo, primary screen (AID 1508586).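 Also: test concentration not given here; z relative to plate mean and SD of compound and empty wells.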 Conditions: MELAS cybrid survival, low glucose, CellTiter-Glo 48 h; stronger effect = higher value.
As to `CN1C(=O)N(Cc2ccccc2)C2(CCN(Cc3nc4ccccc4n3C)CC2)C1=O`, the z-score is 0.0463 (inactive).

Take `O=C(NCc1ccccn1)c1cc(NCC2CC2)cc(S(=O)(=O)N2CCCC2)c1`: the z-score was -0.201 (inactive).

`CC1=C(CCN2CCC3(CC2)C(=O)N(C(C)C)C(=O)N3C)C(C)(C)CCC1`: the z-score is -0.0598 (inactive).

In the case of `O=C(Nc1ccccc1Cl)N[C@H]1C[C@H]2C(=O)N[C@H](Cc3ccc(O)cc3)C(=O)N2C1`, the z-score was -0.242 (inactive).

Still in this experiment, the particulars now being: Rieske KO mouse fibroblast survival, low glucose, CellTiter-Glo 72 h.
Consider `Cc1ccc(C(C)CCN2CCC3(CC2)C(=O)N(C(C)C)C(=O)N3CCC(C)C)o1` (stereo not given), for which the z-score is -0.496.

For the compound `O=C([C@@H]1C[C@H](CN2CCOCC2)CN(Cc2ccccc2)C1)N1CCCC1`, the z-score is -0.211.

As to `COC(=O)c1c(NC(=O)c2ccco2)c2cc(NC3CCOCC3)cnc2n1C`, the z-score is -0.251.

Take `Cc1c(CN2CCc3c(c(C(=O)NC4CCCC4)nn3CC(C)C)C2)c(=O)n(-c2ccccc2)n1C`: the z-score was -0.276.

Turning to `CC(C)CCNc1cc(C(=O)NCCCn2ccnc2)cc(S(=O)(=O)N2CCCC2)c1`, the z-score was -0.386.

Turning to `CC(C)CNC(=O)[C@@H]1C[C@H](CN2CCOCC2)CN(Cc2ccccc2)C1`, the z-score was found to be 0.562.

In the case of `C[C@H]1NC(=O)[C@H]2CN(C(=O)Oc3ccc(Cl)cc3)CCN2C1=O`, the z-score came out at 0.985.

In the case of `COC1CN(Cc2cn(C)c3ccccc23)CC(=O)N(Cc2ccccc2)C1` (stereo not given), the z-score was -0.0158.

For `COc1ccc(-c2[nH]ncc2CN2CCC3(CC2)C(=O)N(C(C)C)C(=O)N3CCC(C)C)cc1`, the z-score was -0.0351.

Take `CCn1nc(C(=O)N(C)Cc2ccco2)c2c1CCC(N(C)Cc1ccon1)C2` (stereo not given): the z-score was -0.252.

In the case of `C=CCn1nc(C(=O)N2CCSCC2)c2c1CCC(NCCCSC)C2` (stereo not given), the z-score is -0.019.

Regarding `Cc1csc(-c2cc(C(=O)NCCCN3CCOCC3)cc(S(=O)(=O)N3CCOCC3)c2)c1`, the z-score stood at 0.151.

Regarding `COCc1ccc(CN2CCC3(CC2)C(=O)N(C2Cc4ccccc4C2)C(=O)N3CC(C)C)o1`, the z-score is -0.702.

Regarding `COc1ccc(-c2cc3c(n(C)c2=O)CCN(C2CCSC2)C3)c2ccc(C)nc12` (stereo not given), the z-score was -0.332.

Turning to `CCc1nc(Cn2c3c(cc(-c4ccccc4C)c2=O)CN(Cc2ccc(O)c(Cl)c2)CC3)no1`, the z-score is -0.271.

In the case of `CCn1cc(CN2CCN3C(=O)[C@@H]4C[C@@H](O)CN4C(=O)[C@H]3C2)c(C)n1`, the z-score is -0.193.

With `CCc1nc(CNc2cc(C(=O)NCc3ccccn3)cc(S(=O)(=O)N3CCCC3)c2)c(C)[nH]1`, the z-score was -0.597.

Take `CC(C)CN1CC(OCc2cccc(F)c2)CN(C(=O)c2cccc(N3CCNC3=O)c2)CC1=O` (stereo not given): the z-score was -0.354.

In the case of `Cn1nc(C(=O)N2CCCCCC2)c2c1CCC(NCc1ccc(C(F)(F)F)cc1)C2` (stereo not given), the z-score was -0.22.

`Cc1cc(-c2cc3c(n(C)c2=O)CCN(Cc2ccc(Sc4nncn4C)o2)C3)ccc1F`: the z-score is -0.369.

Consider `CN(C)C(=O)c1nn(Cc2ccccc2)c2c1CN(C(=O)C1CC(=O)Nc3ccccc31)CC2` (stereo not given), for which the z-score is -0.253.

In the case of `O=C(Oc1ccccc1)N1CCN2C(=O)[C@@H]3C[C@@H](O)CN3C(=O)[C@H]2C1`, the z-score was -0.267.

On to `CCCCNC(=O)[C@@H]1C[C@H](CN2CCOCC2)CN(CCc2ccccc2)C1`, for which the z-score is -0.178.

Regarding `CN(Cc1ccco1)C(=O)c1nn(C)c2c1CC(N1CCOc3ccc(Cl)cc3C1)CC2` (stereo not given), the z-score was found to be 0.109.

`Cc1ccc(C(C)CCN2CCc3c(c(C(=O)N4CCC(O)CC4)nn3CCc3ccccc3)C2)o1` (stereo not given): the z-score was -0.539.

In the case of `COc1ccc(CN2C(=O)N(C)C3(CCN(Cc4cccn4-c4ccccn4)CC3)C2=O)cc1`, the z-score was -0.368.

For the compound `COc1cc(CN2CC(=O)N(CC3CCOCC3)CC(OCc3ccccn3)C2)cc2c1OCO2` (stereo not given), the z-score was determined as 4.95.

For the compound `O=c1c(-c2ccccc2Cl)cc2c(n1Cc1ccncc1)CCN(Cc1ccnc3ccccc13)C2`, the z-score is -0.0903.

Consider `Cc1csc(-c2cc(C(=O)NCCC3CCCN3C)cc(S(=O)(=O)N3CCOCC3)c2)c1` (stereo not given), for which the z-score is -0.54.

Consider `Cc1ccnn1CCC(=O)N1CC(=O)N(CC(C)C)CC(OCc2ccccn2)C1` (stereo not given), for which the z-score is -0.668.

Consider `CC(C)CCNc1cc(C(=O)N[C@H]2CCCCNC2=O)cc(S(=O)(=O)NC(C)C)c1`, for which the z-score was determined as 0.262.

For `Cc1ccc(-c2cc(C(=O)N3CCC[C@H]3CO)cc(S(=O)(=O)N3CCOCC3)c2)s1`, the z-score was determined as 1.18.

Turning to `COc1ccccc1C(=O)N1CCN2C(=O)[C@@H]3CSCN3C(=O)[C@H]2C1`, the z-score was 0.475.

For `Cn1nc(C(=O)NCc2cccnc2)c2c1CCN(Cc1ccc3c(c1)Cc1ccccc1-3)C2`, the z-score is -0.0827.

As to `CC(C)N1CC(OCc2ccc(F)cc2)CN(C(=O)c2ccc(C#CC(C)(C)O)o2)CC1=O` (stereo not given), the z-score is -0.177.

As for `COc1ccc(C(=O)N2CCN3C(=O)[C@H](COCc4ccccc4)NC(=O)[C@H]3C2)cc1`, the z-score is -0.655.
